Consider twelve molecules from PubChem BioAssay.

Each structure is given as a SMILES string. Several values for one entry are separate records, joined by “and”; a condition that tells them apart may be missing. Equal values may be shown once. For some assays here: Potency and affinity values are given separately. Activity calls are given as the source filed them.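 Rule for the calls, unless noted: active = thallium flux through the channel raised or lowered by more than 3 SD from vehicle-only wells, actives on both sides; inactive = the rest.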

Experiment [1] is described as follows: compounds altering viability of human ES cells (AID 493140; call rule not given here;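 note: cells exposed to compounds for four days before counting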). As to conditions: human embryonic stem cell survival screen; stronger effect = higher value.
Experiment [2] is described as follows: galactose survival enhancers in mitochondrial complex I cybrids – cell-based, galactose medium, ATP luminescence, primary screen (AID 1645843;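 active = z-score of at least 1.8 in each of two replicates, scored against plate mean and spread of sample wells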;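 note: positive z means more ATP and so rescue of galactose-driven cybrid death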). The note with it: complex I mutant cybrid cells, 72 h, stronger effect = higher value.
Another experiment deals with F380Y/beta1. Put plainly: BK channel mutant inhibitors and activators – cell-based, U2OS BacMam, thallium flux, beta subunits, selectivity assay, profiling panel (AID 1259406).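 Note: initial slope of Thallos dye fluorescence rise after thallium is added; log ratio against the mean of 0.3% DMSO vehicle wells on the same plate.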 As to conditions: U2OS BacMam BK variants, at 30 µM.
The subject of a further experiment is F380Y/beta2Delta. The experiment is described as above. As to conditions: U2OS BacMam BK variants, at 30 µM.
A further experiment deals with F380Y/beta4. The experiment is described as above. The note with it: U2OS BacMam BK variants, at 30 µM.
Experiment [3] addresses Calcium-activated potassium channel subunit alpha-1 (Homo sapiens) + Leucine-rich repeat-containing protein 26 (Homo sapiens) (UniProt Q12791+Q2I0M4). The description is as above. As to conditions: U2OS BacMam BK variants, F380Y/Slo1WT/gamma1, at 30 µM.
Another experiment relates to R275C. Described as above. As to conditions: U2OS BacMam BK variants, at 30 µM.
The test system of a further experiment is R275C/beta1. The description is as above. As to conditions: U2OS BacMam BK variants, at 30 µM.
A further experiment concerns R275C/beta2Delta. Described as above. The note with it: U2OS BacMam BK variants, at 30 µM.
A further experiment has as its system R275C/beta4. The experiment is described as above. The note with it: U2OS BacMam BK variants, at 30 µM.
Another experiment has as its system R275C/Slo1WT/beta2. The description is as above. As to conditions: U2OS BacMam BK variants, at 30 µM.
A short description of experiment [4]: blockers of polyQ-driven CASP3 activation – cell-based (AID 1583). The note with it: polyglutamine-induced caspase-3 activation, cell assay; stronger effect = higher value;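 tested at 10 µM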.
Experiment [5] in a line: yeast 75Q aggregation reduction – 75Q-TubU reporter (AID 1593). As to conditions: Yeast 75Q polyglutamine aggregation reporter.
Experiment [6] can be described thus: restoration of touch response, mutant HTT neurons – whole organism, C. elegans mechanosensory neurons, N-terminal huntingtin (AID 1599). As to conditions: C. elegans polyQ-huntingtin mechanosensory neurons, stronger effect = higher value.
The nature of experiment [7]: blockers of cytochrome c efflux from mitochondria – biochemical, purified mitochondria (AID 1603).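 Note: mouse liver mitochondria challenged with calcium chloride; signal normalized to the plate average as 100%.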 As to conditions: stronger effect = lower value.
The nature of experiment [8]: polyglutamine aggregate formation blockers (AID 1604). As to conditions: polyglutamine-induced protein aggregation inhibition assay; stronger effect = higher value; tested at 2.5 µM.
Experiment [9] can be described thus: glutamate transport activators, MN-1 cells, MN-1 cell line (AID 1612).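 Note: tested at 1 µM final; 0% = mean of DMSO vehicle wells on each plate; positive means more glutamate uptake than control and negative means less.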 The note with it: MN-1 motor neuron cells, stronger effect = higher value.
The nature of experiment [10]: 75Q-TubH aggregate inhibition, S. cerevisiae, yeast (AID 1616). As to conditions: S. cerevisiae 75Q-TubH polyglutamine aggregation suppression; stronger effect = higher value.
Experiment [11] has as its system Neuropilin-2 / VEGF-C interaction (human). Put plainly: small molecules blocking Neuropilin-2/VEGF-C interaction – biochemical, microplate binding format, z-score (AID 743281; call rule not given here). As to conditions: microplate NRP2/VEGF-C binding assay; stronger effect = lower value.
A short description of experiment [12]: modulation of C. elegans fzo-1 (AID 1259413; call rule not given here;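 note: fzo-1 mutant C. elegans worms in liquid wells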). As to conditions: C. elegans fzo-1 modulator screen, mean read-out; stronger effect = higher value.

For orientation: inhibition means the change of the read-out against control, counted positive when it falls.

Chain of Calcium-activated potassium channel subunit alpha-1 (Homo sapiens) + Leucine-rich repeat-containing protein 26 (Homo sapiens) (Q2I0M4 whole entry, looked up, one chain of several): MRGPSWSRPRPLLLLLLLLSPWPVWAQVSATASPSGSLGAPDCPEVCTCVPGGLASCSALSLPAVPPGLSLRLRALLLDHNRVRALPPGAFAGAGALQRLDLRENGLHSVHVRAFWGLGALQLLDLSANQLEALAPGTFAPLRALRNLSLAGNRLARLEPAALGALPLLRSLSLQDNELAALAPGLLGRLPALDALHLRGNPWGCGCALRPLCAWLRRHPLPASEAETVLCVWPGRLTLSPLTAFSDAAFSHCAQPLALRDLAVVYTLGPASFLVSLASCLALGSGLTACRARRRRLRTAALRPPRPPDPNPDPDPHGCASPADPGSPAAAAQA

Regarding `C#C[C@]1(O)CC[C@H]2[C@@H]3CCC4=Cc5oncc5C[C@]4(C)[C@H]3CC[C@@]21C`, the survival in experiment [1] was 10.4 (inactive). In experiment [2], the z-score was -1.4 (inactive) and -1.46 (inactive). In addition, the log fold change Tl+ flux with F380Y/beta1 was 0.032 (inactive); in the experiment on F380Y/beta2Delta it was -0.066 (inactive); in the experiment with F380Y/beta4 it was -0.0261 (inactive); in [3], 0.00932 (inactive); in the experiment on R275C it was 0.0195 (inactive); with R275C/beta1 it was 0.048 (inactive). Besides, the log fold change Tl+ flux was -0.00872 (inactive) in the experiment on R275C/beta2Delta, 0.0847 (inactive) in the experiment on R275C/beta4 and -0.016 (inactive) in the experiment with R275C/Slo1WT/beta2.

In the case of `CNC(=O)Oc1ccc2c(c1)[C@]1(C)CCN(C)[C@@H]1N2C`, in experiment [4], the inhibition is 8.95%. In [5], this molecule returned a score of 1.22. The rescue above control in experiment [6] came out at 1.05. In addition, in experiment [7], the cytochrome c release ratio is 1.08. In [8], this molecule registered an inhibition of aggregation of 39.4%. Moreover, in experiment [9], the glutamate uptake change is -18.2%. In experiment [10], this molecule yielded an aggregation suppression score of 1.03. In experiment [1], the survival is 7.25 (inactive). Also, the z-score in experiment [2] was -0.835 (inactive) and -0.865 (inactive).

Regarding `CC1(C)O[C@@H]2C[C@H]3[C@@H]4C[C@H](F)C5=CC(=O)C=C[C@]5(C)[C@H]4[C@@H](O)C[C@]3(C)[C@]2(C(=O)CO)O1`, the survival in [1] was 3 (inactive). In addition, the z-score in [2] was -1.48 (inactive). Moreover, the log fold change Tl+ flux in the experiment on F380Y/beta1 is 0.017 (inactive); in the experiment on F380Y/beta2Delta, -0.0212 (inactive); in the experiment with F380Y/beta4, -0.0612 (inactive); in [3], -0.0123 (inactive); in the experiment on R275C, 0.00271 (inactive); in the experiment with R275C/beta1 it was -0.0113 (inactive). Besides, the log fold change Tl+ flux was -0.0208 (inactive) in the experiment with R275C/beta2Delta, 0.0291 (inactive) with R275C/beta4 and 0.0322 (inactive) with R275C/Slo1WT/beta2.

In the case of `COc1cc2nc(N3CCN(C(=O)c4ccco4)CC3)nc(N)c2cc1OC`, the inhibition in experiment [4] is 16.5%. The same molecule yielded a score in experiment [5] of 1.21. In experiment [6], this molecule came in with a rescue above control of -0.41. For the same molecule, in [7], the cytochrome c release ratio was found to be 1.07. Also, in experiment [8], the inhibition of aggregation was 70.4%. Moreover, in experiment [9], the glutamate uptake change is -22.2%. This molecule registered an aggregation suppression score in experiment [10] of 1.01. For the same molecule, the survival in experiment [1] was 0.667 (inactive). In experiment [11], the z-score was 0.105 (inactive). In experiment [12], the mean signal is 236 (inactive). Besides, the log fold change Tl+ flux in the experiment on F380Y/beta2Delta is -0.00919 (inactive); in experiment [3], 0.00974 (inactive); in the experiment with R275C, -0.0502 (inactive); in the experiment with R275C/beta1 it was -0.0587 (inactive); in the experiment with R275C/beta2Delta, -0.0145 (inactive).

As for `C[C@]12C=CC(=O)C=C1CC[C@@H]1[C@@H]2[C@@H](O)C[C@@]2(C)[C@H]1CC[C@]2(O)C(=O)CO`, the survival in [1] is 15.8 (inactive). In addition, the z-score in experiment [2] is -0.29 (inactive) and 0.46 (inactive). In addition, the log fold change Tl+ flux is 0.00512 (inactive) in the experiment with F380Y/beta1; 0.0411 (inactive) with F380Y/beta2Delta; 0.023 (inactive) in the experiment on F380Y/beta4; -0.0308 (inactive) in experiment [3]; 0.0128 (inactive) with R275C; 0.0311 (inactive) in the experiment with R275C/beta1. In addition, the log fold change Tl+ flux was 0.0197 (inactive) in the experiment on R275C/beta2Delta, -0.0125 (inactive) with R275C/beta4 and -0.0471 (inactive) in the experiment with R275C/Slo1WT/beta2.

Turning to `CN(C)CCN(Cc1ccccc1)c1ccccn1`, the inhibition in experiment [4] was found to be 16.8%. The score in experiment [5] stood at 1.31. Also, in experiment [6], the rescue above control amounted to 2.67. The cytochrome c release ratio in experiment [7] amounted to 1.13. The same molecule had an inhibition of aggregation in experiment [8] of 79.6%. Also, in experiment [9], the glutamate uptake change was -25.1%. Also, the aggregation suppression score in [10] is 1.09. The z-score was -0.192 (inactive) in [11] and 0.73 (inactive) in experiment [2]. For the same molecule, the mean signal in [12] was 272 (inactive). The log fold change Tl+ flux in the experiment on F380Y/beta2Delta is -0.027 (inactive); in [3], 0.0226 (inactive); in the experiment with R275C, 0.027 (inactive); in the experiment with R275C/beta1, 0.0111 (inactive); in the experiment with R275C/beta2Delta, -0.0395 (inactive).

For `Nc1nc2ccc(OC(F)(F)F)cc2s1`, the survival in experiment [1] is 22.5 (inactive). For the same molecule, the z-score in experiment [11] is 1.45 (inactive). Moreover, the mean signal in experiment [12] was 260 (inactive).

`OCCN(CCO)c1nc(N2CCCCC2)c2nc(N(CCO)CCO)nc(N3CCCCC3)c2n1`: the inhibition in [4] was -102%. For the same molecule, in experiment [5], the score turned out to be 1.27. The molecule further returned a rescue above control in experiment [6] of 18.2. The cytochrome c release ratio in experiment [7] turned out to be 1.1. For the same molecule, in [8], the inhibition of aggregation came to 79.2%. For the same molecule, the glutamate uptake change in [9] is 32%. The molecule also yielded an aggregation suppression score in experiment [10] of 1.33. Moreover, the survival in experiment [1] was 34.4 (inactive). The mean signal in [12] was 298 (inactive).

For the molecule `CC(=O)S[C@@H]1CC2=CC(=O)CC[C@]2(C)[C@H]2CC[C@@]3(C)[C@@H](CC[C@@]34CCC(=O)O4)[C@H]12`, the survival in [1] was 17.9 (inactive). Besides, the z-score in [2] is -0.25 (inactive) and 0.65 (inactive). Moreover, the log fold change Tl+ flux in the experiment with F380Y/beta1 is 0.0461 (inactive); in the experiment with F380Y/beta2Delta, -0.0301 (inactive); in the experiment on F380Y/beta4 it was -0.0243 (inactive); in experiment [3] it was 0.0238 (inactive); in the experiment with R275C, 0.0437 (inactive); in the experiment with R275C/beta1 it was 0.0449 (inactive). Besides, the log fold change Tl+ flux with R275C/beta2Delta is 0.0485 (inactive); with R275C/beta4, 0.0567 (inactive); in the experiment on R275C/Slo1WT/beta2 it was 0.0564 (inactive).

Turning to `CC(=O)OCC(=O)[C@@]1(O)CC[C@H]2[C@@H]3CCC4=CC(=O)C=C[C@]4(C)[C@H]3[C@@H](O)C[C@@]21C`, in experiment [2], the z-score was 0.085 (inactive). In addition, the log fold change Tl+ flux is 0.0202 (inactive) in the experiment on F380Y/beta1; -0.0297 (inactive) in the experiment on F380Y/beta2Delta; 0.0608 (inactive) in the experiment with F380Y/beta4; 0.072 (inactive) in [3]; -0.0254 (inactive) in the experiment with R275C; 0.0604 (inactive) in the experiment on R275C/beta1. The log fold change Tl+ flux in the experiment on R275C/beta2Delta is 0.0146 (inactive); in the experiment with R275C/beta4 it was 0.0243 (inactive); in the experiment on R275C/Slo1WT/beta2 it was 0.0458 (inactive).

With `C#C[C@]1(O)CC[C@H]2[C@@H]3CCC4=CC(=O)CC[C@@H]4[C@H]3CC[C@@]21CC`, the survival in [1] was 3.67 (inactive). Also, in experiment [2], the z-score is 0.335 (inactive). Further, the log fold change Tl+ flux in the experiment with F380Y/beta1 was 0.149 (active); with F380Y/beta2Delta, 0.00649 (inactive); with F380Y/beta4, -0.00261 (inactive); in [3], 0.0485 (inactive); in the experiment with R275C, -0.0255 (inactive); in the experiment on R275C/beta1, 0.00999 (inactive). Further, the log fold change Tl+ flux in the experiment with R275C/beta2Delta is -0.0278 (inactive); with R275C/beta4, -0.0556 (inactive); in the experiment with R275C/Slo1WT/beta2, -0.0344 (inactive).

With `NC(N)=NC(=O)c1nc(Cl)c(N)nc1N`, the inhibition in [4] was 17.4%. Moreover, in experiment [5], the score turned out to be 0.64. For the same molecule, in [6], the rescue above control was -10.9. Further, in experiment [7], the cytochrome c release ratio was 1.1. This molecule also returned an inhibition of aggregation in experiment [8] of 27.6%. Further, the glutamate uptake change in [9] was -1.52%. This molecule gave an aggregation suppression score in [10] of 1.02. Further, the survival in [1] was 8.17 (inactive). Besides, the z-score in experiment [11] is -0.147 (inactive). Besides, the mean signal in [12] was 212 (inactive). The log fold change Tl+ flux in the experiment on F380Y/beta2Delta is -0.0347 (inactive); in experiment [3], 0.0238 (inactive); with R275C, -0.0162 (inactive); with R275C/beta1 it was 0.0417 (inactive); in the experiment on R275C/beta2Delta, -0.00743 (inactive).
